This is an account of results in PubChem BioAssay AID2013 (Sanford-Burnham Center for Chemical Genomics, 2009).

For orientation: inhibition means the relative decrease from the control value, in per cent.

Among all 290,000 compounds or so, about 370 (0.13%) were called active. The sample as a whole holds a higher share of actives than the screen did. Results with a measured potency or affinity are listed apart. Values without a mark were called inactive.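 How the source made its calls: active means spots per cell inhibited over 60%, with over 100 cells counted and total cytoplasm intensity under 500,000; inconclusive means wells with under 100 cells, flagged as likely toxic; inactive means the rest.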

This experiment deals with G-protein coupled receptor 55 (Homo sapiens) (UniProt Q9Y2T6). The experiment in a line: inhibition of LPI-stimulated GPR55 beta-arrestin translocation – imaging, U2OS, beta-arrestin-GFP, LPI agonist, primary screen (AID 2013).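 Further: U2OS cells stably carrying GPR55 and arrestin-GFP stimulated by 5 µM LPI near EC80; imaged beta-arrestin-GFP aggregate spots per cell after agonist stimulation; plate controls were LPI-stimulated DMSO wells for no effect and DMSO wells without LPI for full effect.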 Conditions: LPI antagonism, at 10 µM, hits give high values.
Chain of G-protein coupled receptor 55 (Homo sapiens) (Q9Y2T6 whole entry, looked up): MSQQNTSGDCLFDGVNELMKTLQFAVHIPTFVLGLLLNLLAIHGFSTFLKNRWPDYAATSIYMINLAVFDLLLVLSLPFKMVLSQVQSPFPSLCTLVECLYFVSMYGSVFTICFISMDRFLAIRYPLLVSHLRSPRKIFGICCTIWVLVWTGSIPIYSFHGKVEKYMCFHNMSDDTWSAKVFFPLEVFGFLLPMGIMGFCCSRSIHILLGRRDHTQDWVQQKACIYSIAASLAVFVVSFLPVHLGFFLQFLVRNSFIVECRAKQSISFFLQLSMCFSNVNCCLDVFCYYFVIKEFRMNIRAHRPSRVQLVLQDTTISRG
For `CCN(C(=O)CSc1nnc(Nc2ccccc2C)s1)C1CCS(=O)(=O)C1` (configuration not stated), the inhibition was 12.3%.

With `CN=C1CC(C)(C)CC(=O)/C1=C(/O)CCC(=O)NC`, the inhibition was 11.2%.

Regarding `Cc1nc(-c2ccc(Cl)cc2)sc1C1(C)CC(c2cccc(Cl)c2)=NO1` (configuration not stated), the inhibition is 2.4%.

Take `Cc1cc(C)c(C)c(OCCN2CC(C)OC(C)C2)c1` (configuration not stated): the inhibition was -23.1%.

`Cc1cccc(Cc2cnc(N3C(=N)SC(c4ccccc4)C3=O)s2)c1` (configuration not stated): the inhibition is 2.3%.

Consider `Cc1ccc(NC2=NCC(Cc3ccc(Br)cc3)S2)cc1` (configuration not stated), for which the inhibition was 49%.

Regarding `CCCN1C(=O)/C(=C/C=C2\N(CC)c3ccccc3C2(C)C)SC1=S`, the inhibition was -9%.

For `CC/C(=N/N=C(\CC)c1ccccc1)c1ccccc1`, the inhibition is 20.4%.

Turning to `N=C1C(c2nc(-c3ccc(Cl)cc3)cs2)=C(O)CN1CCCN1CCOCC1`, the inhibition is 14.9%.

In the case of `O=C(O)c1cccc(N2C(=O)/C(=C/c3ccc([N+](=O)[O-])cc3)C=C2c2ccccc2)c1`, the inhibition is -16.1%.

Regarding `Cc1nc2ccc(S(=O)(=O)NC(C(=O)Nc3nccs3)C(C)C)cc2s1` (configuration not stated), the inhibition is 17.8%.

In the case of `Cc1ccc(CNc2nc(C)cs2)cc1`, the inhibition was 4.7%.

Take `COc1cccc2c1OCC(CN1CCN(Cc3ccccc3F)C(CCO)C1)=C2` (configuration not stated): the inhibition is 8.5%.

Take `Cc1ccc(CNC(=O)C(NS(=O)(=O)c2ccc3nc(C)sc3c2)C(C)C)cc1` (configuration not stated): the inhibition was 3.8%.

In the case of `Cc1cccn2c(=O)c3cc(C(=O)NC4CCCC4)c(=N)n(C4CCCCC4)c3nc12`, the inhibition was 19.8%.

As to `CCc1nnc(NS(=O)(=O)c2ccc(NC(=O)/C=C/C(=O)O)cc2)s1`, the inhibition was 6.6%.

For the compound `CCc1nc(N2CCN(C(=O)c3ccco3)CC2)c2c3c(sc2n1)CCCC3`, the inhibition is 7.3%.

With `CN(CC(=O)NCc1ccccc1F)S(=O)(=O)c1ccc(Cl)cc1`, the inhibition was 3.3%.

For the compound `O=C1c2ccccc2C(=O)C2OC12` (configuration not stated), the inhibition is 12.7%.

For the compound `O=C(NCCCn1ccnc1)c1cc(C2CC2)on1`, the inhibition was -6.4%.

Take `CC(=O)Nc1nc(-c2ccc(Cl)cc2)ns1`: the inhibition was 9.6%.

As to `O=C(NNc1c(Cl)cccc1Cl)c1ccno1`, the inhibition was 5%.

As for `CCOC(=O)c1c(C)[nH]c(C)c1S(=O)(=O)N(C)CC(=O)Nc1cccc(F)c1`, the inhibition was 8%.

For the compound `CC1(c2ccc([N+](=O)[O-])cc2)CC(C)(C)N(C(=O)c2ccccc2)c2ccccc21` (configuration not stated), the inhibition was 11.2%.

Turning to `COc1ccc(C(=O)N2N=C(c3cccs3)CC2c2ccccc2O)cc1` (configuration not stated), the inhibition is 54.1%.

`CCOC(=O)C1=C(C(F)(F)F)Nc2ncnn2C1c1cccc(OC)c1OC` (configuration not stated): the inhibition was 13.1%.

With `CCn1c(SCC(=O)Nc2ccc(OC)cc2)nnc1-c1ccco1`, the inhibition was 2.2%.

For the compound `Clc1cccc(-c2cc3nc4c(c(N5CCOCC5)n3n2)CCCC4)c1`, the inhibition is -8.9%.

For the compound `Cc1nnsc1Sc1ccccc1C(=O)O`, the inhibition was -7.1%.

In the case of `O=c1c2ccccc2nc(-c2ccccc2)n1CCCN1CCOCC1`, the inhibition was -6.4%.

Turning to `C=CCn1c(CCc2ccccc2)nnc1SCC(N)=O`, the inhibition was 1.8%.

Turning to `CC(C)CC(=O)Nc1ccccc1Oc1ccccc1`, the inhibition was -0.5%.

Consider `CN1/C(=C\C(=O)CSc2cccc[n+]2[O-])C(C)(C)c2ccccc21`, for which the inhibition is 0.8%.

In the case of `CCOc1ccc(C(=O)NC(=S)N(Cc2ccccc2)Cc2ccccc2)cc1`, the inhibition was 8.8%.

For `O=C(OCn1ncc(Cl)c(Cl)c1=O)c1ccc(F)cc1`, the inhibition is 1.3%.

Take `O=c1[nH]c(=S)[nH]c2sc3c(c12)CCCCCC3`: the inhibition is -0.5%.

As to `CCCn1cc(S(=O)(=O)c2ccccc2)c(=O)c2cc(F)c(N3CCN(C)CC3)cc21`, the inhibition is 7.5%.

In the case of `O=C(CSC1=NCCS1)Nc1cccc(F)c1`, the inhibition was -2.2%.

For the compound `Cc1nc(N2CCOCC2)c(C#N)c2c1COC(C)(C)C2`, the inhibition is -9%.

As for `Cc1cc(F)ccc1NC(=O)C1CCN(S(=O)(=O)c2ccc3c(c2)CCCC(=O)N3)CC1`, the inhibition is 8.1%.

`COc1ccc(NC(C)=O)cc1NC(=O)CN1CCN(C2c3ccccc3-c3ccccc32)CC1`: the inhibition was 100% (active).

Take `CCOC(=O)c1c(N)sc(-c2ccccc2)c1C`: the inhibition was -6.5%.

Turning to `CC(C)(C)c1ccc(-c2c(C(=O)O)c(C(=O)O)c3n2CSC3)cc1`, the inhibition was -9.4%.

As for `CC(=O)N1CCOc2ccc(S(=O)(=O)N3CCC(C)CC3)cc21`, the inhibition is 7.2%.

Turning to `O=C(Nc1ccccc1N1CCOCC1)c1cccc(NS(=O)(=O)c2ccc(F)c(F)c2)c1`, the inhibition was 2.6%.

For `CC(C(=O)Nc1cccnc1)n1cc([N+](=O)[O-])cn1` (configuration not stated), the inhibition is 9.4%.

On to `Cc1cc(C)cc(Oc2cc(NC(=O)c3cn(C)nc3C)cc([N+](=O)[O-])c2)c1`, for which the inhibition was -5.3%.

For the compound `CN(C)c1cc(Nc2cccc(O)c2)c([N+](=O)[O-])c2nonc12`, the inhibition was -9.3%.

Turning to `Cc1ccc(C)c(NC(=S)N2CCC(NC(=O)c3ccccc3)CC2)c1`, the inhibition is 2.1%.

Take `Cc1ccc(N(CC(O)CON=C2c3ccccc3-c3ccccc32)S(C)(=O)=O)cc1` (configuration not stated): the inhibition is 2.5%.

Regarding `COc1ccc(-c2csc(-n3ncc(C(=O)O)c3C(F)(F)F)n2)cc1`, the inhibition is 0.6%.

Regarding `CN1CCN(C(=S)SCC(=O)N2CCCc3ccccc32)CC1`, the inhibition was 23.2%.

Regarding `COc1ccc(CN2C(=O)/C(=C/c3ccc(-c4ccc(Cl)c(C(=O)O)c4)o3)SC2=S)cc1`, the inhibition is 34.2%.

With `Cc1[nH]n(C(N)=S)c(=O)c1N=Nc1ccccc1C(F)(F)F`, the inhibition is 7.7%.

For `Cc1ccc2nc3nc(NCC4CCCO4)c(C(=O)NC4CCCC4)cc3c(=O)n2c1` (configuration not stated), the inhibition was 0.8%.

Take `c1cc2c3c(cccc3c1)C(N1CCCCC1)=N2`: the inhibition was 3.4%.

As to `O=C1C=CC(=O)N1Cc1ccccc1`, the inhibition is -45%.

For the compound `COC(CNC(=O)c1ccc2c3c(onc13)-c1ccccc1C2=O)OC`, the inhibition is 99.4% (active).

`O=C1NN(c2ccccc2)C(=O)/C1=C\c1ccccc1OCC(=O)N1CCOCC1`: the inhibition was 4.6%.

Regarding `N=c1c2c(ncn1CCCO)Oc1cc(O)ccc1C2c1ccccc1` (configuration not stated), the inhibition was 33.6%.

As for `COc1ccc(C)cc1NC(=O)c1ccc(OC(F)F)cc1`, the inhibition is 3.1%.

For the compound `COc1ccc(OC)c(CNc2c(C=O)c(=O)[nH]c3ccccc23)c1`, the inhibition was 1.2%.
